# Assay results published in ChEMBL document CHEMBL2218924, “A broad activity screen in support of a chemogenomic map for kinase signalling research and drug discovery” (Biochem J, 2013).
# Target: Vascular endothelial growth factor receptor 1 (Homo sapiens) (UniProt P17948)
# Details: at 10 µM
# Vascular endothelial growth factor receptor 1 (Homo sapiens), sequence (P17948 whole entry): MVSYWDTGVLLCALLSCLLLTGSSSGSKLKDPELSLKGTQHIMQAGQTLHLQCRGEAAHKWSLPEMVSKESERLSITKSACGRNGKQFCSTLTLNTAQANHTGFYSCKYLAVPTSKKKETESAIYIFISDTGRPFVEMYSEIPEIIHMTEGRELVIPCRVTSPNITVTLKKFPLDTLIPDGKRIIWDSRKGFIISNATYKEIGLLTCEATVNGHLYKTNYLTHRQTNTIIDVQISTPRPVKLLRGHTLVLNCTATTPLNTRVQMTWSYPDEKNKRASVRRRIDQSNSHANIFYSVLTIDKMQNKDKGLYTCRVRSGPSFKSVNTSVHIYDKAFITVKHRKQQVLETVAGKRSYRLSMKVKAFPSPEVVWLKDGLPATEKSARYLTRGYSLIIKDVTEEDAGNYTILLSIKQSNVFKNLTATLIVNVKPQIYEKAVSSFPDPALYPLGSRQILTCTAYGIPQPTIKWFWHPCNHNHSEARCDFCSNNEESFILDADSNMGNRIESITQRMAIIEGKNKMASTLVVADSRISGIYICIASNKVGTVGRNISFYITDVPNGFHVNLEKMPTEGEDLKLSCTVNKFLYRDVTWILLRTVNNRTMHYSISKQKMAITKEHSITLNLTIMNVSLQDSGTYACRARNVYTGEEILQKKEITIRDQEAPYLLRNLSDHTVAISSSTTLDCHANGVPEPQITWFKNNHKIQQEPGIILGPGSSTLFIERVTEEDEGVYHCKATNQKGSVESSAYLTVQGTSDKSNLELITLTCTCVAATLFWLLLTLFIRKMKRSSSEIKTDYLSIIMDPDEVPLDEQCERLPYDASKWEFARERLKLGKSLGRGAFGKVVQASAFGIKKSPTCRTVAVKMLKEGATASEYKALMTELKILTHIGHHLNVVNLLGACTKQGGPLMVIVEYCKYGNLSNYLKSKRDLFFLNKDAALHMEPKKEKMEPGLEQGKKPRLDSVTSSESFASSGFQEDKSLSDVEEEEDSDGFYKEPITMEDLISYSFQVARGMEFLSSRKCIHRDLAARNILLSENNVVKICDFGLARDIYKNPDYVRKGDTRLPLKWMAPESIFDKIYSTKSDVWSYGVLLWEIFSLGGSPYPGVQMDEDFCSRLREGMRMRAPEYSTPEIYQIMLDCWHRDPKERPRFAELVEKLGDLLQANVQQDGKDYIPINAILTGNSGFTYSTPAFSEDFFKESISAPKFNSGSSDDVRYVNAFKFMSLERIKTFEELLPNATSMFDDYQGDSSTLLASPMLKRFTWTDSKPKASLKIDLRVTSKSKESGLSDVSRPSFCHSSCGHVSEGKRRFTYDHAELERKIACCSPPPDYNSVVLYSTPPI
row,SMILES,residual activity [%]
1,CC(=O)O/N=C1\C(=C2\C(=O)Nc3cc(Br)ccc32)Nc2ccccc21,1
2,Oc1n[nH]c2nnc(-c3c(-c4ccccc4)nn4ccccc34)cc12,80
3,Cn1cnc2cc3c(Nc4cccc(Br)c4)ncnc3cc21,18
4,O=C(O)c1ccc2c3c1cccc3c(=O)n1c3ccccc3nc21,81
5,Nc1nc(Nc2ccc(S(N)(=O)=O)cc2)nn1C(=S)Nc1c(F)cccc1F,-1
6,CCC(=O)Nc1ccc2ncnc(Nc3cccc(Br)c3)c2c1,83
7,CO[C@H]1C[C@@H]2CC[C@@H](C)[C@@](O)(O2)C(=O)C(=O)N2CCCC[C@H]2C(=O)O[C@H]([C@H](C)C[C@@H]2CC[C@@H](O)[C@H](OC)C2)CC(=O)[C@H](C)/C=C(\C)[C@@H](O)[C@@H](OC)C(=O)[C@H](C)C[C@H](C)/C=C/C=C/C=C/1C,96
8,O=C1NC(=O)/C(=C/c2ccc3c(c2)OC(F)(F)O3)S1,85
9,O=C1Nc2ccccc2/C1=C1/Nc2ccccc2/C1=N\OCCC(O)CO (stereo not given),0
10,O=c1c2ccccc2[nH]c(=S)n1CCN1CCC(=C(c2ccc(F)cc2)c2ccc(F)cc2)CC1,98
11,CC(C)n1cnc2c(NCc3ccccc3)nc(NCCCO)nc21,87
12,Cc1nc2cc3nc(-c4cccs4)cnc3cc2n1C,3
13,COc1cc2ncnc(Nc3ccc(O)c(Br)c3)c2cc1OC,4
14,CCOc1cc2ncnc(Nc3cccc(Br)c3)c2cc1OCC,6
15,Cn1cc(/C=C2\C(=O)Nc3ccc(S(N)(=O)=O)cc32)c2ccccc21,9
16,COc1ccc(CNc2nc(N(CCO)CCO)nc3c2ncn3C(C)C)cc1,55
17,O=c1cc(-c2cccc3c2Sc2ccccc2S3)oc(N2CCOCC2)c1,85
18,O=C(Nc1cccc(Nc2nccc(Nc3cccc(C(F)(F)F)c3)n2)c1)C1CC1,6

row,SMILES,residual activity [%]
1,CCN(CC)CCCCN1c2ccccc2Oc2ccc(Cl)cc21,112
2,Nc1cccc(-c2cc3c(Oc4cccc(O)c4)ncnc3[nH]2)c1,0
3,COc1ccc(OC)c2c(=S)c3ccccc3[nH]c12,77
4,COc1cccc(-c2cc(=O)c3ccccc3o2)c1N,92
5,CNc1cc2c(Nc3cccc(Br)c3)ncnc2cn1,58
6,CC(C)n1cnc2/c(=N/c3cccc(Cl)c3)nc(NCCO)[nH]c21,30
7,CN(C)c1ccc(/C=C2\C(=O)Nc3ccccc32)cc1,2
8,N#C/C(=C(\N)Sc1ccc(N)cc1)c1ccccc1C(F)(F)F,38
9,O=C1Nc2cc(Br)ccc2/C1=C1/Nc2ccccc2/C1=N\O,1
10,Ic1cccc(CSc2nnc(-c3ccncc3)o2)c1,19
11,O=C1NC(=O)c2cc(Nc3ccc(F)cc3)c(Nc3ccc(F)cc3)cc21,66
12,O=C1c2ccccc2-[n+]2ccc3c([nH]c4ccccc43)c21,67
13,COc1ccc(S(=O)(=O)N(CCO)c2ccccc2CN(C)C/C=C/c2ccc(Cl)cc2)cc1,92
14,O=C1NC(=O)/C(=C\c2ccc3nccnc3c2)S1,78
15,Oc1ccc(Nc2nc(-c3ccc(Cl)cc3)cs2)cc1,77
16,O=C1NC(=O)c2c1c1c3ccccc3[nH]c1c1[nH]c3cc(Br)ccc3c21,17
17,Oc1c2ccccc2c2c3c(cccc13)N=N2,2

# Target: Receptor-type tyrosine-protein kinase FLT3 (Homo sapiens) (UniProt P36888)
# Details: at 1 µM
# Receptor-type tyrosine-protein kinase FLT3 (Homo sapiens), sequence (P36888 whole entry): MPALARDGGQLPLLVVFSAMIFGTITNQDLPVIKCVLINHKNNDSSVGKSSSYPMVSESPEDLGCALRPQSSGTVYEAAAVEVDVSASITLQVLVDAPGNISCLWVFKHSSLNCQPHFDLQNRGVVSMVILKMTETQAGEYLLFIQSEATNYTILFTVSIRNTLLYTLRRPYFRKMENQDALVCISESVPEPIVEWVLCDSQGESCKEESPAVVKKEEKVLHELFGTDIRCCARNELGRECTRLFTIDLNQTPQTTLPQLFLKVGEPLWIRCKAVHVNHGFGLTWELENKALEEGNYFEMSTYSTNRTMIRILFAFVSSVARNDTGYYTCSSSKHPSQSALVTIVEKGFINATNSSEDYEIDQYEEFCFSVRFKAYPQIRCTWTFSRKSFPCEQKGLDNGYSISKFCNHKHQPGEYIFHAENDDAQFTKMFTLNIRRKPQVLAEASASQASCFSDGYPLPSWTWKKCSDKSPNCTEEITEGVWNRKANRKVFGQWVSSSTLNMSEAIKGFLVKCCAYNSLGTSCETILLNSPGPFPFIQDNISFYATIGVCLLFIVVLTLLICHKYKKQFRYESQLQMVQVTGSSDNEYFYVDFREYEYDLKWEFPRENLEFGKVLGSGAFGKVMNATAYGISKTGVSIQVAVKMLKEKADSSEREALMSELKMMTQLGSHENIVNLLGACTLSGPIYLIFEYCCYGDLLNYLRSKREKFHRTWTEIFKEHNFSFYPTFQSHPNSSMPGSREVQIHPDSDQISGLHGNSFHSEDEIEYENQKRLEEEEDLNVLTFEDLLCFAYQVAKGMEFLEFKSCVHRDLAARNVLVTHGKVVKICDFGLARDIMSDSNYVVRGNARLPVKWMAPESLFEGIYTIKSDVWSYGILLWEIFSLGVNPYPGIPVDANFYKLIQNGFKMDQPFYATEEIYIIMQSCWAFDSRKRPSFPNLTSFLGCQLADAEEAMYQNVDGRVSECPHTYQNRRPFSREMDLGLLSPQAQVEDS
row,SMILES,residual activity [%]
1,CC(=O)O/N=C1\C(=C2\C(=O)Nc3cc(Br)ccc32)Nc2ccccc21,3
2,Oc1n[nH]c2nnc(-c3c(-c4ccccc4)nn4ccccc34)cc12,76
3,Cn1cnc2cc3c(Nc4cccc(Br)c4)ncnc3cc21,113
4,O=C(O)c1ccc2c3c1cccc3c(=O)n1c3ccccc3nc21,50
5,Nc1nc(Nc2ccc(S(N)(=O)=O)cc2)nn1C(=S)Nc1c(F)cccc1F,2
6,CCC(=O)Nc1ccc2ncnc(Nc3cccc(Br)c3)c2c1,120
7,CO[C@H]1C[C@@H]2CC[C@@H](C)[C@@](O)(O2)C(=O)C(=O)N2CCCC[C@H]2C(=O)O[C@H]([C@H](C)C[C@@H]2CC[C@@H](O)[C@H](OC)C2)CC(=O)[C@H](C)/C=C(\C)[C@@H](O)[C@@H](OC)C(=O)[C@H](C)C[C@H](C)/C=C/C=C/C=C/1C,100
8,O=C1NC(=O)/C(=C/c2ccc3c(c2)OC(F)(F)O3)S1,89
9,O=C1Nc2ccccc2/C1=C1/Nc2ccccc2/C1=N\OCCC(O)CO (stereo not given),0
10,O=c1c2ccccc2[nH]c(=S)n1CCN1CCC(=C(c2ccc(F)cc2)c2ccc(F)cc2)CC1,81
11,CC(C)n1cnc2c(NCc3ccccc3)nc(NCCCO)nc21,89
12,Cc1nc2cc3nc(-c4cccs4)cnc3cc2n1C,15
13,COc1cc2ncnc(Nc3ccc(O)c(Br)c3)c2cc1OC,49
14,CCOc1cc2ncnc(Nc3cccc(Br)c3)c2cc1OCC,101
15,Cn1cc(/C=C2\C(=O)Nc3ccc(S(N)(=O)=O)cc32)c2ccccc21,1
16,COc1ccc(CNc2nc(N(CCO)CCO)nc3c2ncn3C(C)C)cc1,85
17,O=c1cc(-c2cccc3c2Sc2ccccc2S3)oc(N2CCOCC2)c1,85
18,O=C(Nc1cccc(Nc2nccc(Nc3cccc(C(F)(F)F)c3)n2)c1)C1CC1,45

row,SMILES,residual activity [%]
1,CCN(CC)CCCCN1c2ccccc2Oc2ccc(Cl)cc21,98
2,Nc1cccc(-c2cc3c(Oc4cccc(O)c4)ncnc3[nH]2)c1,22
3,COc1ccc(OC)c2c(=S)c3ccccc3[nH]c12,83
4,COc1cccc(-c2cc(=O)c3ccccc3o2)c1N,87
5,CNc1cc2c(Nc3cccc(Br)c3)ncnc2cn1,119
6,CC(C)n1cnc2/c(=N/c3cccc(Cl)c3)nc(NCCO)[nH]c21,20
7,CN(C)c1ccc(/C=C2\C(=O)Nc3ccccc32)cc1,4
8,N#C/C(=C(\N)Sc1ccc(N)cc1)c1ccccc1C(F)(F)F,62
9,O=C1Nc2cc(Br)ccc2/C1=C1/Nc2ccccc2/C1=N\O,1
10,Ic1cccc(CSc2nnc(-c3ccncc3)o2)c1,30
11,O=C1NC(=O)c2cc(Nc3ccc(F)cc3)c(Nc3ccc(F)cc3)cc21,107
12,O=C1c2ccccc2-[n+]2ccc3c([nH]c4ccccc43)c21,87
13,COc1ccc(S(=O)(=O)N(CCO)c2ccccc2CN(C)C/C=C/c2ccc(Cl)cc2)cc1,104
14,O=C1NC(=O)/C(=C\c2ccc3nccnc3c2)S1,94
15,Oc1ccc(Nc2nc(-c3ccc(Cl)cc3)cs2)cc1,70
16,O=C1NC(=O)c2c1c1c3ccccc3[nH]c1c1[nH]c3cc(Br)ccc3c21,41
17,Oc1c2ccccc2c2c3c(cccc13)N=N2,6
